The source made the active and inactive calls. Rule for the calls: active = hit-call score of the fitted dose curve at least 0.9, where 1 is the maximum; inactive = score below 0.9.
Experiment: ATG_E_Box_CIS: Attagene CIS-FACTORIAL HepG2 Assay for human Enhancer Box (E-box) (AID 2282936)
Conditions: HepG2 E-box cis-reporter transcription, actives raise or lower the signal
Procedure: ATG_CIS is a cell-based, multiplexed-readout assay that uses HepG2, a human liver cell line, with measurements taken at 24 hours after chemical dosing in a 24-well plate.ATG_E_Box_CIS is one of 52 assay component(s) measured or calculated from the ATG_CIS assay. It is designed to make measurements of mRNA induction, a form of inducible reporter, as detected with fluorescence intensity signals by Reverse transcription polymerase chain reaction (RT-PCR) and Capillary electrophoresis technology.Data from the assay component ATG_E_Box_CIS was analyzed into 1 assay endpoint. This assay endpoint, ATG_E_Box_CIS, was analyzed with bidirectional fitting relative to DMSO as the negative control and baseline of activity. Using a type of inducible reporter, measures of mRNA for gain or loss-of-signal activity can be used to understand the reporter gene at the transcription factor-level as they relate to the gene USF1. Furthermore, this assay endpoint can be referred to as a primary readout, because this assay has produced multiple assay endpoints where this one serves a reporter gene function. To generalize the intended target to other relatable targets, this assay endpoint is annotated to the dna binding intended target family, where the subfamily is basic helix-loop-helix protein.
Human liver HepG2 cells are transiently transfected with multiple reporter transcription units (MRTUs) in 6-well plates using FuGene 6 reagent (Roche; 3 ml FuGene/1 mg DNA). The MRTU constructs are regulated by a cis-regulating element (promoter). […] A major difference between the CIS and TRANS system is that in CIS activities of endogenous TFs are measured, whereas the TRANS assay evaluates changes in activities of exogenous, chimeric NR-Gal4 proteins. […] At the end of 24 hour incubation, total RNA was isolated using TriZol reagent (Invitrogen). The isolated RNA is then reverse-transcribed using oligo(dT) primer and Mo-MLV reverse transcriptase (Invitrogen) with DNAse I (Ambion) treatment for 30 min. The one-tenth of the produced cDNA was amplified by PCR using Taq DNA polymerase (Invitrogen) and two reporter sequence-specific primers. The PCR products were fluorescently labeled by primer extension with 6-arboxyfluorescein (6-FAM) 5'-labeled reporter sequence-specific primer (2 min at 95 C, 20 s at 68 C and 10 min at 72 C) and these products were digested with 5U of HpaI (New England Biolabs) for 2h at 37 C. The fragments were purified using Qiaquick PCR columns (Qiagen), analyzed on an ABI 3130xL genetic analyzer (Applied Biosystems) with peak positions identified by using a set of X-rhodamine (ROX)-labeled MapMarker1000 molecular weight standards (BioVentures). The raw capillary electrophoresis data was processed using Attagraph software (Attagene).

| Compound | outcome | AC50 |
| --- | --- | --- |
| CC(CO)OC(C)CO (stereo not given) (tested in a mixture with another compound) | inactive | – |
| CCCCc1ccc2c(n1)[C@@H](c1ccc(OC)cc1C[C@H](C)C(=O)O)[C@H](C(=O)O)[C@H]2c1ccc2c(c1)OCO2 | inactive | – |
| Oc1ccc2c(c1)OC[C@@H](N1CCC(O)(c3ccc(F)cc3)CC1)[C@H]2O | inactive | – |
| CNCc1cc(F)ccc1Oc1ccc(Cl)c(Cl)c1 | inactive | – |
| OC[C@@H](O)[C@@H](O)[C@H](O)[C@H](O)CO | inactive | – |
| CC1=C(/C=C/C(C)=C/C=C/C(C)=C/CO)C(C)(C)CCC1 | inactive | – |
| NCCO | inactive | – |
| Nc1ccc2c(c1)C(=O)c1ccccc1C2=O | inactive | – |
| CCCCCCCCCCCCCO | – | 21.8 µM (active) |
| CN1CCN(Cc2cc(-c3ccc4[nH]c(=O)oc4c3)co2)[C@@H](c2ccc(F)cc2)C1 | inactive | – |
| Cc1ccc(Cl)cc1 | inactive | – |
| CCOC(=O)C(C)(C)Oc1ccc(Cl)cc1 | inactive | – |
| Cc1ccccc1Cl | inactive | – |
| O=[N+]([O-])C(CO)(CO)CO | inactive | – |
| CC1(C)NC(=O)NC1=O | inactive | – |
| CCCc1cc(=O)[nH]c(=S)[nH]1 | inactive | – |
| COc1ccc2c(c1)c(CC(=O)O)c(C)n2C(=O)c1ccc(Cl)cc1 | inactive | – |
| CCCCOC(=O)CCCCCCCCC(=O)OCCCC | – | 142 µM (active) |
| Cc1cccc([N+](=O)[O-])c1C | inactive | – |
| O=C(N[C@@H](Cc1ccccc1)[C@@H](O)C(=O)N1C[C@@H](O)[C@@H](O)C1)c1cc2cc(Cl)ccc2[nH]1 | – | 165 µM (active) |

| Compound | outcome | AC50 |
| --- | --- | --- |
| CCCCCCCCCCC | inactive | – |
| COCCOC[C@H](CC1(C(=O)NC2CCC(C(=O)O)CC2)CCCC1)C(=O)Oc1ccc2c(c1)CCC2 (stereo not given in full) | inactive | – |
| CNC(=O)[C@H]1O[C@@H](n2cnc3c(NCc4cc(Cl)ccc4OCc4cc(C)no4)ncnc32)[C@H](O)[C@@H]1N | inactive | – |
| Cc1ccc(C)c(C)c1 | inactive | – |
| C[C@]12C=CC(=O)C=C1CC[C@@H]1[C@@H]2C(=O)C[C@@]2(C)[C@H]1CC[C@]2(O)C(=O)CO | inactive | – |
| COc1ccc(C)cc1N | inactive | – |
| CCCCCCOCCO | inactive | – |
| CC(=O)OC/C=C(\C)CCC=C(C)C | inactive | – |
| Cc1c(C(=O)O)c(O)cc2c1C(=O)c1c(O)c([C@@H]3O[C@H](CO)[C@@H](O)[C@H](O)[C@H]3O)c(O)c(O)c1C2=O | inactive | – |
| CC(C)(C)c1cc(O)c(C(C)(C)C)cc1O | inactive | – |
| CCOc1ccc2c(c1)C(C)=CC(C)(C)N2 | – | 156 µM (active) |
| Nc1nc(N)c2nc(CNc3ccc(C(=O)N[C@@H](CCC(=O)O)C(=O)O)cc3)cnc2n1 | inactive | – |
| O=c1[nH]cc(F)c(=O)[nH]1 | inactive | – |
| C1CCC(SSC2CCCCC2)CC1 | inactive | – |
| CCCCCCCCCCCC(=O)OC | inactive | – |
| Cc1ccc(C(C)C)c(O)c1 | inactive | – |
| Cc1ccc(N(C)C)cc1 | inactive | – |
| Nc1ccc(S(=O)(=O)c2ccc(N)cc2)cc1 | inactive | – |
| NCC1(Cc2noc(=O)[nH]2)CCCCC1 | inactive | – |
| O=C(OCCCCCOC(=O)c1ccccc1)c1ccccc1 | inactive | – |

— PubChem BioAssay (EPA / NIEHS)
